High-throughput results (PubChem BioAssay)
AmpC inh det – inhibitors of E. coli AmpC beta-lactamase with detergent; purified AmpC, nitrocefin hydrolysis with detergent; Potency, µM (doses to about 28.7 µM), inactives show top-dose activity change, negative = inhibition; actives 0.09% (n = 71,000); active = well fitted curve in the direction sought with a large enough effect; inconclusive = small, poorly fitted or top-dose-only effect; also: % is scaled to controls: 0 for no effect and ±100 for the full control effect
Target sequence (P00811 whole entry, looked up): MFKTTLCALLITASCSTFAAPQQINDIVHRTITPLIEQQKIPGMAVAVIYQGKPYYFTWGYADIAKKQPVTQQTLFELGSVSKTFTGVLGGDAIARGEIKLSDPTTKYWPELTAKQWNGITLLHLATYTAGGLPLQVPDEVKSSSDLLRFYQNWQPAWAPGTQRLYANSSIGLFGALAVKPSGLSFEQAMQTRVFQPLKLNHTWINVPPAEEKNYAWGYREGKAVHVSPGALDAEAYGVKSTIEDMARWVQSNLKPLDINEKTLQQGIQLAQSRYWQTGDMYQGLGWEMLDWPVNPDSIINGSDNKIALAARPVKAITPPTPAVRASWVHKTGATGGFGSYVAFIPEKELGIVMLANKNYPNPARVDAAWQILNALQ
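E. coli AmpC (5.3 nM) in 20 mM phosphate pH 7.0 with 0.01% Triton X-100, preincubated 15 min RT with compound; nitrocefin (2 uL of 800 uM stock) hydrolysis followed by 480 nm absorbance every 20 s over 4 min.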
AmpC nodet inh – blocks E. coli AmpC beta-lactamase in absence of detergent. P00811. AmpC nitrocefin hydrolysis, absorbance 480 nm, no detergent. Potency, µM (doses to about 28.7 µM), for inactives: at the top dose activity change, negative = inhibition. actives 1.8% (n = 71,000). AID 585; also: % of control where 0% means no effect
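AmpC in 20 mM phosphate buffer pH 7.0 was preincubated 15 min at room temperature with compounds. Nitrocefin (800 uM stock) was then added and hydrolysis followed at 480 nm every 20 s for 4 min.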
SmPrx2 inh – Schistosoma mansoni Prx2 inhibition; actives 0.07% (n = 65,000); Potency, µM; S. mansoni Prx2 activity coupled to TGR/GSH (TGR is thioredoxin glutathione reductase), NADPH fluorescence loss, qHTS
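Prx2 activity was followed as the loss of NADPH fluorescence (ex 365/em 450 nm), read every 30 sec for 8 min after H2O2 start. The enzyme mix (50 nM Prx2, 25 nM TGR, GSH, NADPH; pH 7.4 phosphate buffer) was incubated with compound for 15 min at room temperature first.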
LT uptake inh – inhibitors of anthrax lethal toxin internalization | Cells, anthrax lethal toxin internalization, FRET ratio (460/530) | Potency, µM (titrated, usually from 40 µM), inactives show top-dose activity change, negative = inhibition, hits mostly inhibitors | actives 0.67% (n = 70,000); also: % is scaled to controls: 0 for no effect and ±100 for the full control effect; nearly all actives have a fitted effect of over 50% in size
The depositor's hits bear a star; ? = inconclusive; · = no result given; [ ] = remark or other dose. Most compounds without a hit are left out; they make up all but 2.4% or so of the library. Unless noted, calls follow the shape of the full dose curve. Potency is read from the fitted curve at half-maximal effect.

SMILES	AmpC inh det	AmpC nodet inh	SmPrx2 inh	LT uptake inh
O=C(CC1CCCCC1)N1CCN(c2ccccn2)CC1	-2.8%	16.7%	>57	-2.5%
CC1CCN(CC(=O)N2c3ccccc3Sc3cc4ccccc4cc32)CC1	-3.2%[5.75 µM]	10.6%[5.75 µM]	>57	-6.3%[8 µM]
CC1CCCN(c2nc3c(c(=O)[nH]c(=O)n3C)n2CCCc2ccccc2)C1 (stereo unspecified)	2.8%	15.8µM*[single pt active]	>57	?
COc1ccccc1CNc1cc(-c2c(C)noc2C)ncn1	8.2%	13.8%	>57	15.8%
Cc1cc(C)cc(NS(=O)(=O)c2ccc3[nH]cc(C(=O)NCc4ccco4)c(=O)c3c2)c1	-2.2%	12.6µM*[single pt active]	>57	?
CCNc1ncc2nc(-c3cc(F)cc(F)c3)c(=O)n(Cc3cccs3)c2n1	0.3%	-5.9%	>57	?
CCOC(=O)N1CCN(S(=O)(=O)c2ccc(C)c(C)c2C)CC1	-8.5%	62.9%	>57	17.0%
O=C(Nc1ccccc1-c1nc2ccccc2o1)c1ccc2c(c1)OCCO2	5.0%	-20.8%	>57	-17.0%
C[C@@H](CCc1ccc(O)cc1)NCCc1ccc(O)c(O)c1	0.5%	-14.7%	>57	?
COc1ccc(OCC(O)CN2CCCCC2)cc1 (stereo unspecified)	10.9%	3.98µM*[single pt active]	>57	-8.7%
CN(C)c1ccc(-c2nc(Nc3ccncc3)c3ccccc3n2)cc1	8.6%	35.3%	>57	12.6µM*
COc1ccc(C(=O)N2CCC[C@@]3(CCN(C(=O)Nc4cccc(C#N)c4)C3)C2)cc1	-1.1%	11.1%	>57	-4.8%
COc1cccc(-n2c(Cc3cc(=O)[nH]c(=O)[nH]3)nnc2SCC(=O)N2CCCCCC2)c1	14.1%	3.98µM*[single pt active]	>57	-8.4%
CCOC(=O)C1CCN(c2c(N3CCCC(C(=O)OCC)C3)c(=O)c2=O)CC1 (stereo unspecified)	4.4%	15.0%	>57	?
O=C(Nc1ccc2oc(-c3ccccc3F)nc2c1)c1ccc2c(c1)OCCO2	-3.5%	33.7%	>57	10µM*
COc1cccc(OCc2nc3ccccc3[nH]2)c1	12.0%	3.98µM*[single pt active]	>57	-22.2%
O=C(c1cnn2ccccc12)N(Cc1ccco1)C1CCCC1	10.4%	3.98µM*[single pt active]	>57	-0.1%
c1ccc2sc(C3(N4CCCCC4)CCCCC3)cc2c1	-2.8%	26.7%	>57	25.1µM*
CCCC[C@H]1C[C@@H]1[C@@H]1N(P(=O)(c2ccccc2)c2ccccc2)C[C@@](O)(c2ccccc2)CC12CC2	4.3%	20.1%	>57	?
C/C(=C\C(=O)c1ccc(C)cc1)Nc1cccc(O)c1	9.2%	-6.5%	·	10µM*
O=C(CSc1nccc2ccccc12)N1CCN(c2ccccn2)CC1	9.7%	16.6%	>57	5.01µM*
O=C(CCSc1nnc2scc(-c3ccccc3)n12)Nc1nc(-c2ccccc2)ns1	-4.3%	5.01µM*	>57	12.2%
COc1ccc(-n2c(Cc3cc(=O)[nH]c(=O)[nH]3)nnc2SCC(=O)N2CCC(C)CC2)cc1	13.8%	3.98µM*[single pt active]	>57	-4.7%
Cc1cnc(CNc2cc(-c3ccccc3C)ncn2)cn1	8.0%	30.5%	>57	6.2%
COC(=O)C/C=C\[C@@H](C)[C@@H](/C=N\O[C@@H]1O[C@H](COC(C)=O)[C@H](OC(C)=O)[C@H](OC(C)=O)[C@H]1OC(C)=O)OC	·	·	·	-9.5%[8 µM]
SMILES	AmpC inh det	AmpC nodet inh	SmPrx2 inh	LT uptake inh
O=C(O)c1ccc([N+](=O)[O-])c(P(=O)(O)O)c1	-2.8%[5.75 µM]	-0.6%[5.75 µM]	>57	?
O=[N+]([O-])c1ccc2c(c1)c(S(=O)(=O)O)cc1nonc12	-1.7%[5.75 µM]	5.3%[5.75 µM]	>11.4	?
CN(C)CCCCN1CCc2c(n(C)c3ccccc23)C1=O	-3.4%[5.75 µM]	17.1%[5.75 µM]	>57	-3.6%[8 µM]
CC=C(/C(=C/C)c1ccc(O)cc1)c1ccc(O)cc1	-5.5%[12.8 µM]	-22.0%[12.8 µM]	>57	-4.7%[3.58 µM]
CCOC(=O)N1CCN(c2c(NCCN3CCCCC3CC)c(=O)c2=O)CC1 (stereo unspecified)	13.4%	3.98µM*[single pt active]	>57	-8.6%
COc1ccc(Cc2ccc3[nH]c(=O)cc(C)c3c2)cc1S(=O)(=O)O	-2.8%[5.75 µM]	0.1%[5.75 µM]	>57	14.9%[8 µM]
C=C(C)c1cccc(C(C)(C)NC(=O)N2CCN(c3ccccn3)CC2)c1	13.7%	3.98µM*[single pt active]	>57	-22.4%
CSc1nc(-c2ccco2)nn1C(=O)c1ccco1	10.5%	2.51µM*[single pt active]	>57	-11.6%
Cc1cc(NC(=O)CSc2nc(C(C)C)nc3sc(C)c(C)c23)no1	-1.5%	9.7%	>57	-3.2%
